# The supplement of paper PMC8728848
# This is one part of a sample in which the strongest signals are shown more often than they occur.
# B1: MSMEG3662-2a (Mycobacterium smegmatis), A0QYH7_MYCS2 (protein)
# chain: MGDTLTAGQKLERGGSLQSGNGAYTLTLQDDGNLVLYARDKAVWSTGTNGQDVVRAEVQTDGNFVLYTAEKPVWHTDTKGKKEVKLVLQDDRNLVLYAKDGPAWSSKTDTTEPPPPAPEPEKEAEVAPAAAEEAAPAPVAEPAPAEPAPAAPPPAPPAPRTYTVVSGDTLWAIAERFYGDGSKYQQIADASGIANPDLIHPGQVLTIP
# Key:
# Assay in all cases: glycan array binding signal (z-score within array); higher = stronger binding
# Details in all cases: glycan notation: IUPAC condensed, linker removed
# [1] = molecular target: Fuc(a1-2)Gal(b1-3)GlcNAc(b1-3)GalNAc
# Outline: (§1)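 Glycan array data came from 3228 arrays in the Consortium for Functional Glycomics database, and only arrays with an available protein sequence were kept. Glycan names were put into IUPAC-condensed notation, and columns mapping to the same glycan were averaged. The binding signal is a within-array Z-score, averaged across arrays of one protein sequence run at different concentrations or buffers and across linkers. A negative Z-score can be read as non-binding.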
# [2] = molecular target: Fuc(a1-2)Gal(b1-3)[Fuc(a1-4)]GlcNAc(b1-2)Man(a1-3)[Fuc(a1-2)Gal(b1-3)[Fuc(a1-4)]GlcNAc(b1-2)Man(a1-3)]Man(b1-4)GlcNAc(b1-4)GlcNAc
# Outline: as §1
# [3] = molecular target: Fuc(a1-2)Gal(b1-4)GlcNAc(b1-3)GalNAc
# Outline: as §1
# [4] = molecular target: Fuc(a1-2)Gal(b1-4)GlcNAc(b1-3)[Fuc(a1-2)Gal(b1-4)GlcNAc(b1-6)]GalNAc
# Outline: as §1
# [5] = molecular target: Fuc(a1-2)Gal(b1-4)GlcNAc(b1-3)[Fuc(a1-3)[Gal(b1-4)]GlcNAc(b1-6)]Gal(b1-4)Glc
# Outline: as §1
# [6] = molecular target: Fuc(a1-2)[Gal(a1-3)]Gal(b1-3)GlcNAc(b1-2)Man(a1-3)[Fuc(a1-2)[Gal(a1-3)]Gal(b1-3)GlcNAc(b1-2)Man(a1-6)]Man(b1-4)GlcNAc(b1-4)GlcNAc
# Outline: as §1
# [7] = molecular target: Fuc(a1-2)[Gal(a1-3)]Gal(b1-4)Glc
# Outline: as §1
# [8] = molecular target: Fuc(a1-2)[Gal(a1-3)]Gal(b1-4)GlcNAc(b1-3)[Fuc(a1-2)[Gal(a1-3)]Gal(b1-4)GlcNAc(b1-6)]GalNAc
# Outline: as §1
# [9] = molecular target: Fuc(a1-2)[Gal(a1-3)]Gal(b1-4)GlcNAc(b1-6)GalNAc
# Outline: as §1
# [10] = molecular target: Fuc(a1-2)[GalNAc(a1-3)]Gal(b1-4)GlcNAc(b1-2)Man
# Outline: as §1
# [11] = molecular target: Fuc(a1-3)[Gal3S(b1-4)]GlcNAc
# Outline: as §1
# [12] = molecular target: Fuc(a1-3)[GalNAc(b1-4)]GlcNAc
# Outline: as §1
# [13] = molecular target: Fuc(a1-4)GlcNAc
# Outline: as §1
# [14] = molecular target: Gal(a1-3)[Gal(a1-4)]Gal(b1-4)GlcNAc
# Outline: as §1
# [15] = molecular target: Gal(b1-3)GlcNAc(b1-3)Gal(b1-4)GlcNAc(b1-2)[Gal(b1-3)GlcNAc(b1-3)Gal(b1-4)GlcNAc(b1-6)]Man(a1-6)[Gal(b1-3)GlcNAc(b1-3)Gal(b1-4)GlcNAc(b1-2)Man(a1-3)]Man(b1-4)GlcNAc(b1-4)[Fuc(a1-6)]GlcNAc
# Outline: as §1
# [16] = molecular target: Gal(b1-3)[Neu5Ac(a2-6)]GalNAc
# Outline: as §1
# [17] = molecular target: Gal(b1-3)[Neu5Ac(b2-6)]GalNAc
# Outline: as §1
# [18] = molecular target: Gal(b1-4)GlcNAc(a1-6)Gal(b1-4)GlcNAc
# Outline: as §1
# [19] = molecular target: Gal(b1-4)GlcNAc(b1-2)[Gal(b1-4)GlcNAc(b1-4)]Man(a1-3)[Gal(b1-4)GlcNAc(b1-2)[Gal(b1-4)GlcNAc(b1-6)]Man(a1-6)]Man(b1-4)GlcNAc(b1-4)GlcNAc
# Outline: as §1
# [20] = molecular target: Gal(b1-4)GlcNAc(b1-2)[Gal(b1-4)GlcNAc(b1-4)]Man(a1-3)[GlcNAc(b1-4)][Gal(b1-4)GlcNAc(b1-2)[Gal(b1-4)GlcNAc(b1-6)]Man(a1-6)]Man(b1-4)GlcNAc(b1-4)GlcNAc
# Outline: as §1
# [21] = molecular target: Gal(b1-4)GlcNAc(b1-3)Gal(b1-4)GlcNAc(b1-3)Gal(b1-4)GlcNAc(b1-3)Gal(b1-4)GlcNAc(b1-3)Gal(b1-4)GlcNAc(b1-2)Man(a1-3)[Gal(b1-4)GlcNAc(b1-3)Gal(b1-4)GlcNAc(b1-3)Gal(b1-4)GlcNAc(b1-3)Gal(b1-4)GlcNAc(b1-3)Gal(b1-4)GlcNAc(b1-2)Man(a1-6)]Man(b1-4)GlcNAc(b1-4)[Fuc(a1-6)]GlcNAc
# Outline: as §1
# [22] = molecular target: Gal(b1-4)GlcNAc(b1-3)Gal(b1-4)GlcNAc(b1-3)[Gal(b1-4)GlcNAc(b1-3)Gal(b1-4)GlcNAc(b1-6)]GalNAc
# Outline: as §1
# [23] = molecular target: Gal3S(b1-4)Glc6S
# Outline: as §1
# [24] = molecular target: Gal6P(b1-4)GlcNAc
# Outline: as §1
# [25] = molecular target: Glc(a1-6)Glc(a1-6)Glc(a1-6)Glc
# Outline: as §1
# [26] = molecular target: GlcNAc(b1-3)Gal(b1-4)GlcNAc(b1-2)[GlcNAc(b1-3)Gal(b1-4)GlcNAc(b1-6)]Man(a1-6)[GlcNAc(b1-3)Gal(b1-4)GlcNAc(b1-2)Man(a1-3)]Man(b1-4)GlcNAc(b1-4)GlcNAc
# Outline: as §1
# [27] = molecular target: GlcNAc(b1-3)Gal(b1-4)GlcNAc(b1-3)Gal(b1-4)GlcNAc
# Outline: as §1
# [28] = molecular target: GlcNAc(b1-3)Gal(b1-4)GlcNAc(b1-3)GalNAc
# Outline: as §1
# [29] = molecular target: GlcNAc(b1-4)GlcNAc(b1-4)GlcNAc
# Outline: as §1
# [30] = molecular target: GlcNAc(b1-4)GlcNAc(b1-4)GlcNAc(b1-4)GlcNAc(b1-4)GlcNAc
# Outline: as §1
binder,measurement,setting,value
B1,glycan array binding signal (z-score),[1],-0.084
same,glycan array binding signal (z-score),[2],0.02
same,glycan array binding signal (z-score),[3],0.35
same,glycan array binding signal (z-score),[4],-0.023
same,glycan array binding signal (z-score),[5],-0.103
same,glycan array binding signal (z-score),[6],-0.102
same,glycan array binding signal (z-score),[7],-0.24
same,glycan array binding signal (z-score),[8],0.285
same,glycan array binding signal (z-score),[9],-0.124
same,glycan array binding signal (z-score),[10],-0.046
same,glycan array binding signal (z-score),[11],-0.028
same,glycan array binding signal (z-score),[12],0.413
same,glycan array binding signal (z-score),[13],11.1
same,glycan array binding signal (z-score),[14],-0.039
same,glycan array binding signal (z-score),[15],0.25
same,glycan array binding signal (z-score),[16],-0.105
same,glycan array binding signal (z-score),[17],0.064
same,glycan array binding signal (z-score),[18],-0.067
same,glycan array binding signal (z-score),[19],-0.118
same,glycan array binding signal (z-score),[20],-0.186
same,glycan array binding signal (z-score),[21],0.159
same,glycan array binding signal (z-score),[22],0.038
same,glycan array binding signal (z-score),[23],-0.107
same,glycan array binding signal (z-score),[24],-0.205
same,glycan array binding signal (z-score),[25],-0.182
same,glycan array binding signal (z-score),[26],-0.017
same,glycan array binding signal (z-score),[27],-0.131
same,glycan array binding signal (z-score),[28],-0.121
same,glycan array binding signal (z-score),[29],3.59
same,glycan array binding signal (z-score),[30],8.12
